Structures are written as SMILES. Results filed as inconclusive are left out. Entries that show only a call come without a potency. Activity calls are given as the source filed them. Calls come from the whole dose curve; as a rule, active = well fitted cell-killing curve with a large enough effect; inconclusive = small, poorly fitted or top-dose-only effect; inactive = no such curve, though single readings can be large or run the other way.
Potency is the fitted concentration of half-maximal effect.

The nature of the assay: qHTS of pediatric cancer cell lines to identify multiple opportunities for drug repurposing: Primary screen for Rh41 cells (AID 1347108). Note: nearly all actives have a fitted effect of over 70% in size. As to conditions: Rh41 rhabdomyosarcoma viability, CellTiter-Glo luminescence, 48 h; series mostly up to 46 µM. Put shortly: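 Luminescence from CellTiter-Glo served as readout of metabolically active cells after 48 h compound exposure. Titrations: MIPE 11-point, from 0.78 nM; NPC 8-point, from 0.59 nM (final). Concentration-response curves came straight from the primary screen.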
Background: Quantitative high-throughput screening tests each substance at several concentrations.
Consider `COc1ccc(CN2CCNCC2)c(OC)c1OC`, for which the Potency result was “inactive”.
Under `C[C@H](CN1CCOCC1)C(C(=O)N1CCCC1)(c1ccccc1)c1ccccc1` stands 46.9 µM (active).
With `CCOP(=S)(OCC)O/N=C(\C#N)c1ccccc1`, the Potency entry is “inactive”.
With `CC[C@]1(O)CC[C@H]2[C@@H]3CCC4=CCCC[C@@H]4[C@H]3CC[C@@]21C` the entry was “inactive”.
Under `NCc1cccnc1` stands “inactive”.
`CCCOC(=O)Cc1ccc(OCC(=O)N(CC)CC)c(OC)c1`: the Potency entry was “inactive”.
Consider `CC(Cc1ccccc1)NCCCCl` (centres undefined), for which the Potency result is “inactive”.
With `CC[C@H](O)C(C[C@H](C)N(C)C)(c1ccccc1)c1ccccc1` the figure was 44.1 µM (active); with `Nc1ccc(N)cc1`, “inactive”.
With `COP(=O)(OC)OC=C(Cl)Cl` the entry was “inactive”; with `COc1cc(C[C@@H](C)N)c(OC)cc1C`, “inactive”.
With `CNC(=O)NC(O)C(Cl)(Cl)Cl` (centres undefined) the entry was “inactive”; with `C[N+](C)(C)CCOC(=O)C(O)(c1ccccc1)c1ccccc1`, “inactive”; with `CCOC(=O)c1cncn1C(C)c1ccccc1` (centres undefined), “inactive”.
For the molecule `Sc1ccccc1Cl`, the Potency result was “inactive”.
For `COP(=O)(OC)C(O)C(Cl)(Cl)Cl` (centres undefined), the Potency result was “inactive”.
Under `CCOC(=O)C1(c2ccccc2)CCN(CCc2ccc(N)cc2)CC1` stands “inactive”.
Under `CN1C2CCC(C)(C)C1CC(OC(=O)C(O)(c1cccs1)c1cccs1)C2` (centres undefined) stands “inactive”; under `CC1N=C(N)OC1c1ccccc1` (centres undefined), “inactive”; under `CC(C)(O)C(Cl)(Cl)Cl`, “inactive”.
`CN1C(=O)CN=C(c2ccccc2)c2cc(Cl)ccc21`: the Potency entry was “inactive”.
Under `CCS(=O)(=O)C(C)(C)S(=O)(=O)CC` stands “inactive”; under `CCN1CCCC1CNC(=O)C(O)(c1ccccc1)c1ccccc1` (centres undefined), “inactive”.
For `C=CC[C@]1(O)CC[C@H]2[C@@H]3CCC4=CC(=O)CCC4=C3C=C[C@@]21C`, the Potency result was “inactive”.

(Values after PubChem BioAssay (NCATS).)
